Columns and labels:
Assay in all cases: DAPPL (digital affinity profiling via proximity ligation, sequencing); 10 mM Tris-HCl pH 7.5, 50 mM NaCl, 1 mM DTT, 4% glycerol, room temperature, 30 min; GST-TFs on glutathione beads, 16-mer random dsDNA library, 0.1% formaldehyde crosslink after washing; high values mean tight binding
Conditions in all cases: protein: recombinant; tags: N-terminal GST; dsDNA, one strand shown
FEV = biological target: T1, FEV (Homo sapiens, UniProt Q99581 1-238)
T1 sequence: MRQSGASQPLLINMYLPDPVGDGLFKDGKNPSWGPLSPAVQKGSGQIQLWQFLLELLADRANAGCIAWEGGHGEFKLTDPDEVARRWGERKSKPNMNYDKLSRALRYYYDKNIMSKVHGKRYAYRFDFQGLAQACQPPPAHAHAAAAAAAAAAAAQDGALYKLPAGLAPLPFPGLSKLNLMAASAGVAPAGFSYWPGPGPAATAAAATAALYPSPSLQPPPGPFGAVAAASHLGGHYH
Method in brief: (§1)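 In yeast, human transcription factors were expressed with a GST fusion, then pulled down on glutathione beads and given DNA barcodes. Pooled with a tag-only sample, they were exposed to 200 nmole of a 16-mer random double-stranded DNA library (Tris/NaCl/DTT/glycerol buffer, room temperature, 30 min), washed, crosslinked with 0.1% formaldehyde, proximity-ligated using BsaI/T4 ligase for 1 h at 37 °C, PCR-amplified and read on an Illumina NextSeq500. Each hexamer's frequency of reads for a factor, divided by the matching frequency for the tag-only sample, gives the binding signal.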

ETV5 = ETV5 (Homo sapiens, UniProt P41161 1-510)
Chain of ETV5 (P41161 whole entry): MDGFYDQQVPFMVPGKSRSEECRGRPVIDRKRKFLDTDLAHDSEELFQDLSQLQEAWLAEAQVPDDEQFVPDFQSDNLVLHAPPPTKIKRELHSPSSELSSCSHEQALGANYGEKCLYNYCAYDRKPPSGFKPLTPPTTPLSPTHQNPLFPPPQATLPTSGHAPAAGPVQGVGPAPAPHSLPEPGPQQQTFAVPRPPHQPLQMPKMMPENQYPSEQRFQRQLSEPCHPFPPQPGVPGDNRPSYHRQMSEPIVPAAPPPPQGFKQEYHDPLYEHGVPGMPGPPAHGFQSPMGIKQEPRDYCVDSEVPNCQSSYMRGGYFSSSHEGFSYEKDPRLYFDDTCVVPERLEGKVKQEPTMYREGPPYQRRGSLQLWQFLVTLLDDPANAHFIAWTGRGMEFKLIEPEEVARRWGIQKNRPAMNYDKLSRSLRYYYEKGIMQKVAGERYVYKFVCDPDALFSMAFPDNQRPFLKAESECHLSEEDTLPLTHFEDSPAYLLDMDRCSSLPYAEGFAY
Method in brief: as §1

SPIC = biological target: T2, SPIC (Homo sapiens, UniProt Q8N5J4 1-248)
T2 sequence: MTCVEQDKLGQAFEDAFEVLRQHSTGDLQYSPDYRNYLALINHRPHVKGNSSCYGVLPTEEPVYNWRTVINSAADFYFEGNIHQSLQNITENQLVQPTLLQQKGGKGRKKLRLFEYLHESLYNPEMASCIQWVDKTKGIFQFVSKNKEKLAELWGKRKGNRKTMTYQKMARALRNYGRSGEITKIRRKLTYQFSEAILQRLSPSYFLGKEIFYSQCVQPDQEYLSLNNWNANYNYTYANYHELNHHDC
Method in brief: as §1

ELF4 = ELF4 (Homo sapiens, UniProt Q99607 1-663)
Chain of ELF4 (Q99607 whole entry): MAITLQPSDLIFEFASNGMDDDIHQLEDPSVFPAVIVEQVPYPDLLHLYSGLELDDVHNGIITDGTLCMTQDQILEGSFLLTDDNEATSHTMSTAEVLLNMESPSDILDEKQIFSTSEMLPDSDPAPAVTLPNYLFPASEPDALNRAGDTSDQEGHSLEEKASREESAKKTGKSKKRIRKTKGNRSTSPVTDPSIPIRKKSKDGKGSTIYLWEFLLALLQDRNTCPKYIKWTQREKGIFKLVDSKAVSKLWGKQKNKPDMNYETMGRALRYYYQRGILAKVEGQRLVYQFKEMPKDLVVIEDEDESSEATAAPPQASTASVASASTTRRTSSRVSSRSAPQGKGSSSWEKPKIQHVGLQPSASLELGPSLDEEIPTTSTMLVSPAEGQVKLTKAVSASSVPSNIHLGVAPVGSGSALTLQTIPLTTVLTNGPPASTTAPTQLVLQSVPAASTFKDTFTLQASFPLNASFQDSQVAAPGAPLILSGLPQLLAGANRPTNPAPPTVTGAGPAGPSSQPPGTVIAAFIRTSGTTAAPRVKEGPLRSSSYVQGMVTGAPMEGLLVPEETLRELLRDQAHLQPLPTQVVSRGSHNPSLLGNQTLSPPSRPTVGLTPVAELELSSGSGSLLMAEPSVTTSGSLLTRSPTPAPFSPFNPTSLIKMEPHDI
Method in brief: as §1

ELK4 = biological target: T3, ELK4 (Homo sapiens, UniProt P28324-2 1-405)
T3 sequence: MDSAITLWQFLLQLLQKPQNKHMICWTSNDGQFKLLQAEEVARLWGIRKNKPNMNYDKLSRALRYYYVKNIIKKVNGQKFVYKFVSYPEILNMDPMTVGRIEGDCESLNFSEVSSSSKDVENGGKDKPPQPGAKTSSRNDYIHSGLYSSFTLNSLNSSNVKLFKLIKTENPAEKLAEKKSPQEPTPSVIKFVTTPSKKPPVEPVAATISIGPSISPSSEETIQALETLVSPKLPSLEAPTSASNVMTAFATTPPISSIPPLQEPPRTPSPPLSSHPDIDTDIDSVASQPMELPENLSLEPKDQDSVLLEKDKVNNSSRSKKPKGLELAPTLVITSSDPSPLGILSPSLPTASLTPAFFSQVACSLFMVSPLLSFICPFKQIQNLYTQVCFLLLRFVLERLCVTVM
Method in brief: as §1

ETV2 = biological target: T4, ETV2 (Homo sapiens, UniProt O00321 1-342)
T4 sequence: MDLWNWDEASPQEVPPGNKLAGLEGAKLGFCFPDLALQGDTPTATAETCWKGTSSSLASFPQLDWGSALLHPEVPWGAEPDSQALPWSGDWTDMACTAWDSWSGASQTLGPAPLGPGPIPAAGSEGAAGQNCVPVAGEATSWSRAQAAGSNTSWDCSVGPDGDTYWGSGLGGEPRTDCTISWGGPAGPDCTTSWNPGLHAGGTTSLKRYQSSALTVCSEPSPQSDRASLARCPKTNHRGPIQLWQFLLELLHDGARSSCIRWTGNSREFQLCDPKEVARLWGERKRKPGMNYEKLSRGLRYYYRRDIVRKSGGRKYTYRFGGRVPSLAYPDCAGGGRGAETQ
Method in brief: as §1

ETV1 = ETV1 (Homo sapiens, UniProt P50549 1-477)
Chain of ETV1 (P50549 whole entry): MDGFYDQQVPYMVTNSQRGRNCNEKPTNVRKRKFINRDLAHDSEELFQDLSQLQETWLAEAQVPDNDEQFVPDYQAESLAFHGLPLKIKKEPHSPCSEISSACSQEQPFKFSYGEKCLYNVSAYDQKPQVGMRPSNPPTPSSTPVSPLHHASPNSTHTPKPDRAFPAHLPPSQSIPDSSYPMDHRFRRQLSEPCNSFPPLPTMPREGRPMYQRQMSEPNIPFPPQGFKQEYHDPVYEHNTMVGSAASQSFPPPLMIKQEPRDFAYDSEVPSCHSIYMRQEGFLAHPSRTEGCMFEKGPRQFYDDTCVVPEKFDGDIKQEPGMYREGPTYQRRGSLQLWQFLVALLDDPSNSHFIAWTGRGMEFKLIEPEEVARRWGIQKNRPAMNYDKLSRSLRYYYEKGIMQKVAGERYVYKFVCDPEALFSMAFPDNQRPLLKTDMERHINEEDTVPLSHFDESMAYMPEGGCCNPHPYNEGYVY
Method in brief: as §1

ETV3L = biological target: T5, ETV3L (Homo sapiens, UniProt Q6ZN32 1-361)
T5 sequence: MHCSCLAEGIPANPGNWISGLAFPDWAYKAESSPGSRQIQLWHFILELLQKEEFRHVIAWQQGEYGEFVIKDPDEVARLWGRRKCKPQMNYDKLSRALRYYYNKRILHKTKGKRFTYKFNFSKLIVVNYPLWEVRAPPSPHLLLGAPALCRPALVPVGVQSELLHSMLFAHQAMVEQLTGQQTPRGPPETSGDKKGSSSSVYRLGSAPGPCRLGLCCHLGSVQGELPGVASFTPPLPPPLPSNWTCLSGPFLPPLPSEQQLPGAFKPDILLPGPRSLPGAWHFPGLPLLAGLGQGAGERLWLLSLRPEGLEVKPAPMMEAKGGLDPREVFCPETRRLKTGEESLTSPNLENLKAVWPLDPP
Method in brief: as §1

ETS2 = biological target: T6, ETS2 (Homo sapiens, UniProt P15036 1-469)
T6 sequence: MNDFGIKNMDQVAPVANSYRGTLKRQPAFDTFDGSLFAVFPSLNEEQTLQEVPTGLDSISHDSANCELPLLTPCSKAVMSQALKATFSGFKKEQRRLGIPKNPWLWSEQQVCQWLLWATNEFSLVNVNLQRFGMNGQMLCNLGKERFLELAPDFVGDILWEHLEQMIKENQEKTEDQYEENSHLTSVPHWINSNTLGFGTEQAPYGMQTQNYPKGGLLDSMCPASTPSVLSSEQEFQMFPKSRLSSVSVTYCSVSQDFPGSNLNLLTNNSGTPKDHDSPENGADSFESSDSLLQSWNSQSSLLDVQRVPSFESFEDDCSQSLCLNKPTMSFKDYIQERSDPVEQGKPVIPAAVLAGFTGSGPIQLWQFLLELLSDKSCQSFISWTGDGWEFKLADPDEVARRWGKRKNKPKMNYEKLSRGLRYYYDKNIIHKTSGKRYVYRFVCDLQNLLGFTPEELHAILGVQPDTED
Method in brief: as §1

SPDEF = biological target: T7, SPDEF (Homo sapiens, UniProt O95238 1-335)
T7 sequence: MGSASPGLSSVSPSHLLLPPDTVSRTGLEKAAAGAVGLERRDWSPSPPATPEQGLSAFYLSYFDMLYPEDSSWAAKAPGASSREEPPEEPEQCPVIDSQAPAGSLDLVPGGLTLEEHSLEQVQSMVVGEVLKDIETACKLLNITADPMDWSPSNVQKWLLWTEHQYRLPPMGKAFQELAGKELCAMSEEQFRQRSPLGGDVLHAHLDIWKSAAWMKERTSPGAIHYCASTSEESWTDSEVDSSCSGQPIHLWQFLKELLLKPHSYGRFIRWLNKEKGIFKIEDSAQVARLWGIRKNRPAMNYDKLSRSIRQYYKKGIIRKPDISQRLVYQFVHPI
Method in brief: as §1

ETV7 = biological target: T8, ETV7 (Homo sapiens, UniProt Q9Y603 1-341)
T8 sequence: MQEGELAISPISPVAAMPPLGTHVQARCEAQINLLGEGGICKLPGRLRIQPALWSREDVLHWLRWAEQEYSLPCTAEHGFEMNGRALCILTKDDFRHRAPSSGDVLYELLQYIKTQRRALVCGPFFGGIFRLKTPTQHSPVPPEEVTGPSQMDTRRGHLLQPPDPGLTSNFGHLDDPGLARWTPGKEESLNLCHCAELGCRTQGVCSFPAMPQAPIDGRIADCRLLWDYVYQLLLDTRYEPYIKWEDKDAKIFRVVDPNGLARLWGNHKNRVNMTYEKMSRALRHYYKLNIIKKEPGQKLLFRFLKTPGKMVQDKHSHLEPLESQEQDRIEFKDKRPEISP
Method in brief: as §1

ELF5 = biological target: T9, ELF5 (Homo sapiens, UniProt Q9UKW6-2 1-255)
T9 sequence: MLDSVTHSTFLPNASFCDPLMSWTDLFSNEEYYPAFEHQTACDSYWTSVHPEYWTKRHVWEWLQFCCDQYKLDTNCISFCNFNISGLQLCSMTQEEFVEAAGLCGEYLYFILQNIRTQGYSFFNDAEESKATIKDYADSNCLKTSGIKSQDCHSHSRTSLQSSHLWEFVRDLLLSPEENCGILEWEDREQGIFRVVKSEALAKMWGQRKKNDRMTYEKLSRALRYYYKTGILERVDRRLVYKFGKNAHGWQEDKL
Method in brief: as §1

ETV3 = biological target: T10, ETV3 (Homo sapiens, UniProt P41162-2 1-143)
T10 sequence: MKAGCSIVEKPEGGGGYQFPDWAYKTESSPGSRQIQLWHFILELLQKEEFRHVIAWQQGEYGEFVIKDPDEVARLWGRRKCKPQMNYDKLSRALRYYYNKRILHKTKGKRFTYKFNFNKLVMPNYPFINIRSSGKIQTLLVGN
Method in brief: as §1

ETV6 = ETV6 (Homo sapiens, UniProt P41212 1-452)
Chain of ETV6 (P41212 whole entry): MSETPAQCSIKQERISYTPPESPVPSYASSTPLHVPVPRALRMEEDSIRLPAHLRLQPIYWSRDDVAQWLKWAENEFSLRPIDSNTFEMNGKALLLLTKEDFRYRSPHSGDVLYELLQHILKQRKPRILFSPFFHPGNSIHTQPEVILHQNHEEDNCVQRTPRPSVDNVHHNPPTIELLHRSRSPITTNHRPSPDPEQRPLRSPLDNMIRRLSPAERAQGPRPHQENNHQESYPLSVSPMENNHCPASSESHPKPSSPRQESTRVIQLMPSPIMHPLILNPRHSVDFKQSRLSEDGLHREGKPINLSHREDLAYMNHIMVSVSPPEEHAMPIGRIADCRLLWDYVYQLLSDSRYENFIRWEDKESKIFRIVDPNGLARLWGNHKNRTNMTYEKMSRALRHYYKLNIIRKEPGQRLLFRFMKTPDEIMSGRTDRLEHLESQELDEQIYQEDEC
Method in brief: as §1

ELF3 = biological target: T11, ELF3 (Homo sapiens, UniProt P78545 1-371)
T11 sequence: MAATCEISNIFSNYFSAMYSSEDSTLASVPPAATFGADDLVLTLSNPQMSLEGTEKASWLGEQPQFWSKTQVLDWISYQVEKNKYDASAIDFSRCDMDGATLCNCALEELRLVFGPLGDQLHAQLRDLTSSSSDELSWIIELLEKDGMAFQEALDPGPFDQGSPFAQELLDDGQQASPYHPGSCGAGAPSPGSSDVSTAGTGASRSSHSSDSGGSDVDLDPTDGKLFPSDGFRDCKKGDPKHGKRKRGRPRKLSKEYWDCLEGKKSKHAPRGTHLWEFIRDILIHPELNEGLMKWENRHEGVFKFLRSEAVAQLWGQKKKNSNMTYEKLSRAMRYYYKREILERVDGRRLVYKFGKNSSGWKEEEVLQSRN
Method in brief: as §1

CRX = CRX (Homo sapiens, UniProt O43186 1-299)
Chain of CRX (O43186 whole entry): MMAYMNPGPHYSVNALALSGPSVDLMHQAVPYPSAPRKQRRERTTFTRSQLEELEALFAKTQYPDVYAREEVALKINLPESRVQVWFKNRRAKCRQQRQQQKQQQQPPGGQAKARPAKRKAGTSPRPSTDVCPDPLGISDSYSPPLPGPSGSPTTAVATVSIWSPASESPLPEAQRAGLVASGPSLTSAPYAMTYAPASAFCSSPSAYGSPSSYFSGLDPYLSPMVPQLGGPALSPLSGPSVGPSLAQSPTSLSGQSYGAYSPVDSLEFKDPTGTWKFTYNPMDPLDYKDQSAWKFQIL
Method in brief: as §1

ERF = biological target: T12, ERF (Homo sapiens, UniProt P50548 1-548)
T12 sequence: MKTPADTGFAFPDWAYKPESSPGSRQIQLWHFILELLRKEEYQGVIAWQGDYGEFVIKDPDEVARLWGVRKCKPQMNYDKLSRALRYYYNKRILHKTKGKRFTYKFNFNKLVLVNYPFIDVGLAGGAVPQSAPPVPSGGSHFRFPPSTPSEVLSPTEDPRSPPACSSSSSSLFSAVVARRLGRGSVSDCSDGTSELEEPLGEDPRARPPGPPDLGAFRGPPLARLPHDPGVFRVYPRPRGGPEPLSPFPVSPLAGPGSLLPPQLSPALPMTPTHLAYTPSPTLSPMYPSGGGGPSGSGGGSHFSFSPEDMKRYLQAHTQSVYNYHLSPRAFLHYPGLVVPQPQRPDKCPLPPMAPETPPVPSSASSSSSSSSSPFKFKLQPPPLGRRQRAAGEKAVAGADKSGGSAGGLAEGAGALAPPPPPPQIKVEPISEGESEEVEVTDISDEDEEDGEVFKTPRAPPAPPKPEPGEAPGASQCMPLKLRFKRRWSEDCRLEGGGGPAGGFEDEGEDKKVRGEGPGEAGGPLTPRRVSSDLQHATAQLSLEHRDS
Method in brief: as §1

Sequence | binding signal (FEV) | binding signal (ETV5) | binding signal (SPIC) | binding signal (ELF4) | binding signal (ELK4) | binding signal (ETV2) | binding signal (ETV1) | binding signal (ETV3L) | binding signal (ETS2) | binding signal (SPDEF) | binding signal (ETV7) | binding signal (ELF5) | binding signal (ETV3) | binding signal (ETV6) | binding signal (ELF3) | binding signal (CRX) | binding signal (ERF)
TGGCCC | 1.09 fold enrichment (6-mer frequency, TF over GST control) | 1.12 fold enrichment (6-mer frequency, TF over GST control) | 1.18 fold enrichment (6-mer frequency, TF over GST control) | 1.14 fold enrichment (6-mer frequency, TF over GST control) | 1.19 fold enrichment (6-mer frequency, TF over GST control) | 1.18 fold enrichment (6-mer frequency, TF over GST control) | 1.15 fold enrichment (6-mer frequency, TF over GST control) | 1.07 fold enrichment (6-mer frequency, TF over GST control) | 1.12 fold enrichment (6-mer frequency, TF over GST control) | 1.03 fold enrichment (6-mer frequency, TF over GST control) | 1.01 fold enrichment (6-mer frequency, TF over GST control) | 1.02 fold enrichment (6-mer frequency, TF over GST control) | 1.03 fold enrichment (6-mer frequency, TF over GST control) | 1.06 fold enrichment (6-mer frequency, TF over GST control) | – | – | –
TTGGGT | 1.07 fold enrichment (6-mer frequency, TF over GST control) | 1.04 fold enrichment (6-mer frequency, TF over GST control) | 1.07 fold enrichment (6-mer frequency, TF over GST control) | 1.08 fold enrichment (6-mer frequency, TF over GST control) | 1.09 fold enrichment (6-mer frequency, TF over GST control) | – | 1.06 fold enrichment (6-mer frequency, TF over GST control) | 1.1 fold enrichment (6-mer frequency, TF over GST control) | 1.03 fold enrichment (6-mer frequency, TF over GST control) | 1.04 fold enrichment (6-mer frequency, TF over GST control) | 1.08 fold enrichment (6-mer frequency, TF over GST control) | 1.08 fold enrichment (6-mer frequency, TF over GST control) | – | – | 1.14 fold enrichment (6-mer frequency, TF over GST control) | 1.07 fold enrichment (6-mer frequency, TF over GST control) | 1.27 fold enrichment (6-mer frequency, TF over GST control)

— paper PMC7862700, “An all-to-all approach to the identification of sequence-specific readers for epigenetic DNA modifications on cytosine”
